Compounds without any hit were thinned out: in the full panel of roughly 83,000, 20% have a hit.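 Note: values are percent growth. 100 is the growth of untreated cells, values between 100 and 0 indicate rising inhibition; between -100 and 0 indicates cell death.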 The source made the active and inactive calls. Rule for the calls: active = growth percent below 10; inactive = the rest.
Legend:
Test in all cases: NCI-60 one-dose screen, 48 h (100 = growth as untreated, 0 = no growth, -100 = all killed)
Settings in all cases: 10 µM unless noted
[1] = test system: SR leukemia
[2] = test system: RPMI-8226 leukemia
[3] = test system: OVCAR-8 ovarian
[4] = test system: OVCAR-5 ovarian
[5] = test system: OVCAR-4 ovarian
[6] = test system: SK-OV-3 ovarian
[7] = test system: IGROV1 ovarian
[8] = test system: OVCAR-3 ovarian
[9] = test system: HS 578T breast
[10] = test system: NCI/ADR-RES ovarian
[11] = test system: T-47D breast
[12] = test system: BT-549 breast
[13] = test system: MDA-MB-435 melanoma
[14] = test system: SW-620 colon
[15] = test system: MCF7 breast
[16] = test system: HCT-116 colon
[17] = test system: HCC-2998 colon
[18] = test system: KM12 colon

Measured: growth

Nc1nc2ccccc2c2c1S(=O)(=O)c1ccc(Cl)cc1C2=O
active: [1] 3.3% | [2] -15.1% | [3] 8.43% | [5] 7.52% | [8] -12.5% | [9] 6.88% | [11] -0.213% | [14] 2.06% | [15] 9.68% | [16] 1.05%
inactive: [4] 13.9% | [6] 58.6% | [7] 27.6% | [10] 24.8% | [12] 24.3% | [13] 20.5% | [17] 41.5%

CCOC(=O)Cc1cnc(N/N=C(\C)c2cc3ccccc3o2)s1
inactive: [1] 106% | [2] 98.6% | [3] 94% | [4] 99.7% | [5] 93.5% | [6] 92.1% | [7] 87.4% | [8] 107% | [9] 100% | [10] 103% | [11] 70.5% | [12] 109% | [13] 108% | [14] 96.9% | [15] 81.3% | [16] 96.4% | [17] 105%

CS(=O)(=O)Nc1cc(-c2ccc3ncnc(Nc4ccc5c(cnn5Cc5ccc(F)cc5)c4)c3c2)cnc1Cl
inactive: [1] 34% | [3] 67.9% | [4] 44.7% | [5] 71% | [6] 47.5% | [10] 90% | [13] 45.3% | [14] 43.1% | [15] 14.4% | [16] 57% | [17] 59.1% | [18] 71.8%
active: [2] 9.43% | [7] -15.7% | [8] 9.71% | [9] -9.56% | [11] 5.06% | [12] 9.27%

Cc1ccc(NC(=O)c2sc3nc(C)c(Br)c(C)c3c2N)cc1
inactive: [1] 81.6% | [2] 83.3% | [3] 39.7% | [4] 79.1% | [5] 11.7% | [6] 48.9% | [7] 51.8% | [8] 67% | [9] 31.8% | [10] 51.8% | [11] 61.9% | [12] 79.7% | [13] 81.8% | [14] 78.3% | [15] 59.1% | [16] 72.6% | [17] 92.1%

Cc1ccc(C2=Nc3c(N)ncnc3NC(c3cccc(Nc4ccnc5cc(C(F)(F)F)ccc45)c3)C2)cc1 (stereo not drawn)
active: [1] -19.3% | [2] -26.6% | [13] -55.4% | [15] 8.09%
inactive: [3] 48.5% | [4] 75.2% | [5] 45.6% | [6] 46.7% | [7] 44.7% | [8] 39.2% | [9] 43.3% | [10] 17.4% | [11] 38.4% | [12] 53.6% | [14] 12.3% | [16] 12.6% | [17] 31% | [18] 15.9%

CCOC(=O)C1=C(c2ccccc2)N=C2SC=C(c3ccc(Cl)cc3)N2C1c1ccc(Br)cc1 (stereo not drawn)
inactive: [1] 74.2% | [2] 61.8% | [3] 80.3% | [4] 94.9% | [5] 50.5% | [6] 82.5% | [7] 74.5% | [8] 67.4% | [9] 77.9% | [10] 83% | [11] 52.2% | [12] 84.3% | [13] 94.3% | [14] 78.9% | [15] 75.2% | [16] 64.9% | [17] 90.5% | [18] 78.1%

COc1ccc(/C=N/NC(=O)c2ccc(-n3cc(-c4ccccc4)nn3)cc2)cc1OC
inactive: [1] 111% | [2] 61.8% | [3] 99% | [4] 97.9% | [5] 106% | [6] 99.3% | [7] 95.6% | [8] 129% | [9] 103% | [10] 101% | [11] 98.3% | [12] 92.9% | [13] 98.4% | [14] 116% | [15] 75.3% | [16] 92.7% | [17] 113% | [18] 104%

CS(=O)(=O)Nc1cc(-c2ccc3ncnc(Nc4ccc5c(cnn5Cc5cccc(F)c5)c4)c3c2)cnc1Cl
inactive: [3] 28.1% | [5] 26.4% | [10] 78.2% | [14] 18.4% | [18] 13.9%
active: [1] 4.76% | [2] -24.4% | [4] 7.19% | [6] -17.7% | [7] -51.2% | [8] -5.45% | [9] -14.8% | [11] -24.6% | [12] -13.5% | [13] 8.98% | [15] 0.881% | [16] 4.08% | [17] 2.5%

Cn1cc(-c2csc(-c3c[nH]c4ccc(Br)cc34)n2)c2ccnc(Cl)c21
inactive: [1] 31.6% | [2] 51.4% | [3] 63.8% | [4] 114% | [5] 53.6% | [6] 78.1% | [7] 65.9% | [8] 77.4% | [9] 68.7% | [10] 65.6% | [11] 25.9% | [12] 84.1% | [13] 78.5% | [15] 46.6% | [16] 49.8% | [17] 82.9% | [18] 50.8%
active: [14] 8.27%

COc1ccc(/C=C(\C#N)n2nnc3ccc(Cl)cc32)cc1
inactive: [1] 29.9% | [2] 67.8% | [3] 48.8% | [4] 92% | [5] 71.6% | [6] 108% | [7] 59.5% | [9] 74.4% | [10] 39.3% | [11] 51.1% | [12] 68% | [14] 11.8% | [15] 18.6% | [16] 39% | [17] 87.3% | [18] 39.3%
active: [8] -18.4% | [13] -22.8%

O=C(/C=C/c1cccc(Cl)c1)c1ccc(Nc2nc(Nc3ccc(F)cc3)nc(Nc3ccc(Cl)cc3)n2)cc1
inactive: [1] 75.6% | [3] 92.8% | [4] 98% | [5] 111% | [6] 131% | [7] 113% | [8] 130% | [9] 110% | [10] 100% | [11] 113% | [12] 172% | [13] 117% | [14] 104% | [15] 230% | [16] 82.3% | [17] 98.2% | [18] 112%
active: [2] 5.94%

CC1=C([Se]CC(OC(=O)CC[Se]c2ccccc2)C(=O)NC(C)(C)C)C(=O)c2ccccc2C1=O (stereo not drawn)
active: [1] -27.7% | [3] -82% | [4] -63.1% | [5] -83.6% | [6] -98.3% | [7] -19.2% | [8] -95.9% | [9] -19.1% | [10] -36.3% | [11] -54.5% | [12] -89% | [13] -61.7% | [14] -76.9% | [15] -54.7% | [16] -61.9% | [17] -87.2% | [18] -92.3%
inactive: [2] 14.8%

CC(C)c1ccc(-n2c(=S)[nH]c3sc4cc(O)ccc4c3c2=O)cc1
inactive: [1] 102% | [2] 100% | [3] 102% | [4] 100% | [5] 111% | [6] 112% | [7] 91.4% | [8] 104% | [9] 92.4% | [10] 103% | [11] 105% | [12] 91.4% | [13] 100% | [14] 96.9% | [15] 90.1% | [16] 98.4% | [17] 103% | [18] 105%

C#CCOC(=O)/C=C/c1cn(-c2ccccc2)nc1-c1ccc(OC)cc1
inactive: [1] 83.2% | [2] 105% | [3] 78.5% | [4] 91% | [5] 90.7% | [6] 89.3% | [7] 74% | [8] 103% | [9] 76.9% | [10] 98.4% | [11] 88.3% | [12] 108% | [13] 107% | [14] 112% | [15] 79.1% | [16] 74.8% | [17] 105% | [18] 96.9%

C/C(Cc1ccc(Cl)cc1)=C(\c1ccc(O)cc1)c1ccc(Cl)cc1
inactive: [1] 80.5% | [2] 72.5% | [3] 104% | [4] 92.5% | [5] 89.3% | [6] 112% | [7] 96.8% | [8] 103% | [9] 99.6% | [10] 100% | [11] 82.1% | [12] 98.1% | [13] 93% | [14] 95.4% | [15] 102% | [16] 71.6% | [17] 91.9% | [18] 88.6%

O=C1c2c(c3c4ccccc4[nH]c3c3ccc4ccccc4c23)C(=O)N1CCN1CCOCC1
active: [2] 7.91%
inactive: [1] 13.1% | [3] 31.5% | [4] 71.7% | [5] 57.7% | [6] 81.2% | [7] 30% | [8] 44.1% | [9] 62.5% | [10] 21.1% | [11] 18.6% | [12] 69.8% | [13] 58.6% | [14] 36.1% | [15] 16.4% | [16] 23.4% | [17] 80% | [18] 36.4%

COc1cc(-c2nc3sccn3c2-c2ccnc(NCCNS(=O)(=O)c3ccccc3)n2)ccc1F
inactive: [1] 45.3% | [2] 31% | [3] 46.1% | [4] 113% | [5] 52.3% | [6] 52.5% | [7] 43.1% | [8] 74.9% | [9] 69.6% | [10] 47% | [11] 14.3% | [12] 67.8% | [13] 26% | [14] 86.4% | [15] 37.9% | [16] 42.6% | [17] 96.5% | [18] 17.1%
